In PubChem BioAssay (Tox21):
Inconclusive results are not listed. Where a call stands in place of a potency, no number is given. A number with no mark means an inactive call. Activity calls are given as the source filed them. Calls follow the shape of the dose curve; as a rule, active = well fitted cell-killing curve with a large enough effect in the repeat runs; inconclusive = weak or mixed curves, or effect the other way; inactive = flat fitted curve, though single readings scatter.

Key:
[1] = cAMP Responsive Elements (CRE) small molecule antagonists, cell-based qHTS assay: qHTS cell viability counter screen (AID 2060913); details: CRE-bla HEK293T viability, CellTiter-Glo luminescence, 5 h; series mostly up to 92.4 µM; also: nearly all actives have a fitted effect of over 40% in size; also: potency is read from the fitted curve at half-maximal effect
Method in brief: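 HEK293T CRE-bla, 2,000 cells/well, 18 h preincubation; cpd in DMSO + NKH477 0.25 uM final, 3 h 37 C/5% CO2; LiveBLAzer 2 h RT, then CellTiter-Glo 30 min RT, luminescence.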

[2] = cAMP Responsive Elements (CRE) small molecule agonists, cell-based qHTS assay: qHTS cell viability counter screen (AID 2060914); details: CRE-bla HEK293T viability, CellTiter-Glo luminescence, 5 h; series mostly up to 92.4 µM;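 also: viability read after 3 h of compound exposure; nearly all actives have a fitted effect of over 50% in size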
Method in brief: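 HEK 293T CRE-bla; DMEM + 10% dialyzed FBS, 25 mM HEPES; 18 h pre-incubation; compound 3 h, 37 °C/5% CO2; CellTiter-Glo added after reporter read; luminescence after 30 min RT.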

| SMILES | Potency [1] | Potency [2] | viability change, negative = cytotoxic [1] | activity change, negative = cytotoxicity [2] |
| --- | --- | --- | --- | --- |
| CCCC1CCC(=O)CC1 | inactive | inactive | – | – |
| [Ca+2] | inactive | inactive | – | – |
| NCCN1CCNC1=O | inactive | inactive | – | – |
| OC[C@@H](O)[C@@H](O)[C@H](O)[C@H](O)CO | inactive | inactive | – | – |
| O=Cc1ccc(F)cc1 | inactive | inactive | – | – |
| CC(C)CCCCCCN | inactive | inactive | – | – |
| Cn1c(=O)c2c(ncn2CC(O)CO)n(C)c1=O (configuration not stated) | inactive | inactive | – | – |
| C=C(C)C(=O)OCCCCCCCCCCCC | inactive | inactive | – | – |
| CCCCOC(=O)CC(CC(=O)OCCCC)(OC(C)=O)C(=O)OCCCC | inactive | inactive | – | – |
| CCCCCCOC(=O)CCCCC(=O)OCCCCCC | inactive | inactive | – | – |
| N=C1N=C(N)c2ccccc21 | inactive | inactive | – | – |
| Cc1cccc(C)c1NC(=O)c1cc(S(N)(=O)=O)c(Cl)cc1O | inactive | inactive | – | – |
| CN(Cc1cc(Br)cc(Br)c1N)C1CCCCC1 | inactive | inactive | – | – |
| Cc1ccc(S)cc1 | inactive | inactive | – | – |
| CCOC(=O)/C=C/c1ccccc1 | inactive | inactive | – | – |
| CC(C)(C)c1ccc(S)cc1 | inactive | inactive | – | – |
| CCC(C)(C)C1CCC(=O)CC1 | inactive | inactive | – | – |
| COC(=O)[C@H](Cc1ccccc1)NC(=O)[C@@H](N)CC(=O)O | inactive | inactive | – | – |
| COc1ccc(Cl)cc1C(=O)NCCc1ccc(S(=O)(=O)NC(=O)NC2CCCCC2)cc1 | inactive | inactive | – | – |

| SMILES | Potency [1] | Potency [2] | viability change, negative = cytotoxic [1] | activity change, negative = cytotoxicity [2] |
| --- | --- | --- | --- | --- |
| CCc1c(Br)c(Br)c(Br)c(Br)c1Br | inactive | inactive | – | – |
| CC[C@@]1(O)C(=O)OCc2c1cc1n(c2=O)Cc2cc3c(CN(C)C)c(O)ccc3nc2-1 | inactive | inactive | – | – |
| Nc1cccc(O)c1 | inactive | inactive | – | – |
| C[C@@H](Oc1ccc(CNC(=O)c2cccnc2Oc2ccc3c(c2)OCO3)c(F)c1)C(=O)O | 13.7 µM (active) | inactive | – | – |
| NC(=O)Cn1c(=O)cc(CCN2CCN(c3nccc4sccc34)CC2)c2ccc(F)cc21 | inactive | inactive | – | – |
| COc1cc(Cl)ccc1Cl | inactive | inactive | – | – |
| CCCc1ccc(OCC(=O)N2CCN(C(=O)COc3ccc(CCC)cc3OC)CC2)c(OC)c1 | inactive | inactive | – | – |
| COc1ccc(C(=O)Nc2nc3ccccc3c(NCc3ccccc3)c2C#N)cc1 | inactive | inactive | – | – |
| O=C1OC(=O)C2CCCCC12 (configuration not stated) | inactive | inactive | – | – |
| Cc1ccc(CO)cc1 | inactive | inactive | – | – |
| CCN(CC)c1ccc(C=O)c(O)c1 | inactive | inactive | – | – |
| CCC(C)(C)C(=O)O | inactive | inactive | – | – |
| O=C(O)c1cccc(C(=O)O)c1 | inactive | inactive | – | – |
| CC(C)(CO)COC(=O)C(C)(C)CO | inactive | inactive | – | – |
| COc1ccc(CCC(C)=O)cc1 | inactive | inactive | – | – |
| CCCC/C=C\CCCCCCCCCC=O | inactive | inactive | – | – |
| COC(=O)[C@@H](N)Cc1ccc(O)c(O)c1 | inactive | inactive | – | – |
| CC(=O)OC(C)=O | inactive | inactive | – | – |
| O=C1OCCN1/N=C/c1ccc([N+](=O)[O-])o1 | inactive | inactive | – | – |

| SMILES | Potency [1] | Potency [2] | viability change, negative = cytotoxic [1] | activity change, negative = cytotoxicity [2] |
| --- | --- | --- | --- | --- |
| CNCCC(Oc1ccccc1OC)c1ccccc1 (configuration not stated) | inactive | inactive | – | – |
| Nc1cc(-c2ccncc2)c[nH]c1=O | inactive | inactive | – | – |
| O=C(CO)[C@@H](O)[C@H](O)[C@@H](O)CO | inactive | inactive | – | – |
| O=C(CCCCCCCCC#CI)Oc1ccccc1 | inactive | inactive | – | – |
| Cc1cc(C(=C2C=CC(=Nc3ccc(S(=O)(=O)O)cc3S(=O)(=O)O)C=C2)c2ccc(Nc3ccc(S(=O)(=O)O)cc3)cc2)ccc1N | inactive | inactive | – | – |
| Cc1cccc(Br)c1 | inactive | inactive | – | – |
| CN1C(=O)CC(C)(c2ccccc2)C1=O (configuration not stated) | inactive | inactive | – | – |
| C[C@@H](CN(C)C)CN1c2ccccc2Sc2ccccc21 | inactive | inactive | – | – |
| CCCCC/C=C\C/C=C\CCCCCCCC(=O)NC(C)c1ccccc1 (configuration not stated) | inactive | inactive | – | – |
| Nc1ccc(O)cc1 | inactive | inactive | – | – |
| CC(C)OC(=O)OCOP(=O)(CO[C@H](C)Cn1cnc2c(N)ncnc21)OCOC(=O)OC(C)C | inactive | inactive | – | – |
| O=[N+]([O-])c1ccc(F)c(Cl)c1 | inactive | inactive | – | – |
| CNCCc1ccccn1 | inactive | inactive | – | – |
| CC1CCC(=O)C1=O (configuration not stated) | inactive | inactive | – | – |
| CCCCCCCCCCCCCCCCCCCl | – | – | -1.12% [at 8.39 µM] | -6.8% [at 8.39 µM] |
| Cc1cc(=O)n(-c2ccccc2)n1C | inactive | inactive | – | – |
| Cc1cc(O)ccc1O | inactive | inactive | – | – |
| Cc1cc(O)c(Cl)cc1C | inactive | inactive | – | – |
